# Source: PubChem
# Rows were chosen to be rich in hits. Some 0.54% of all compounds tested hit in one or more screens of this group.
# mIDH1 inhibitor: human IDH1 R132H inhibition. O75874. IDH1-R132H enzyme, NADPH consumption, diaphorase/resazurin fluorescence. Potency, µM (titrated, usually from 76.6 µM), most hits filed as inhibitors. actives 0.093% (n = 390,000). AID 602179; further: nearly all actives have a fitted effect of over 65% in size
#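 IDH1-R132H (0.5 ug/mL dispensed) in pH 7.5 Tris buffer was preincubated 30 min with compound, then given a substrate mix of 0.016 mM NADPH and 2 mM alpha-KG for 80 min at room temperature; remaining NADPH was read by diaphorase/resazurin fluorescence.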
# MLL CXXC-DNA inh: blocks binding of human MLL CXXC domain to DNA; MLL-CXXC / FITC-HOXA9 DNA fluorescence polarization; Potency, µM (top dose mostly 115 µM), usual class: inhibitors; actives 0.037% (n = 290,000); active means well fitted inhibition curve with a large enough effect in the polarisation, with a control signal flat, not every such curve was filed as active; inconclusive means small, poorly fitted or top-dose-only effect, or effect the other way, or a change in a side signal; inactive means no such curve, though single readings can be large or run the other way; the % refers to the polarisation
#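 Fluorescence polarization: 7 uM MLL-CXXC (stock) preincubated 5 min with compounds, then 50 nM fluorescein-HOX-A9 DNA (stock) added; 30 min ambient. Buffer 50 mM Tris-HCl pH 7.5, 50 mM NaCl, 1 mM DTT, 0.05% BSA.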
# Menin-MLL TR inh: inhibitors of human menin-MLL interaction, mutant MLL peptide. O00255. Potency, µM (titrated, usually from 61.6 µM), most hits filed as inhibitors. AID 1768. actives 0.23% (n = 270,000). Menin + Texas Red MLL mutant peptide, fluorescence polarization; active means well fitted inhibition curve with a large enough effect in the polarisation, with a control signal flat, not every such curve was filed as active; inconclusive means small, poorly fitted or top-dose-only effect, or effect the other way, or a change in a side signal; inactive means no such curve, though single readings can be large or run the other way; the % refers to the polarisation
# LDHA inh: LDHA (human) enzyme inhibition. actives 0.15% (n = 480,000). P00338. AID 1347041. activity change, % (values are at about 110 or 230 µM). purified LDHA, NADH/diaphorase-resazurin fluorescence; hits give low values; in the data active means activity change below about -30%; inconclusive means mostly about -25% to -30%
#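 Human LDH5 (2 nM) was incubated with 0.06 mM NADH and 0.2 mM pyruvate for 5 min at room temperature in Tris pH 7.4. Remaining NADH was coupled through diaphorase/resazurin, and resorufin fluorescence was read at 0 and 20 min.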
# Menin MLL FP FL: menin-MLL binding inhibition, fluorescein peptide; Fluorescence polarization, fluorescein-MLL peptide displacement from menin; FP activity change, % at 61.4 µM; 290,000 tested, under 10 active; AID 1766; active means well fitted curve in the direction sought with a large enough effect in the polarisation, not every such curve was filed as active; inconclusive means small, poorly fitted or top-dose-only effect, or effect the other way, or a change in a side signal; inactive means no such curve, though single readings can be large or run the other way; the % refers to the polarisation
# pAkt inh: Akt phosphorylation inhibition; AID 651550; Neuro2A IGF-stimulated pAkt S473 HTRF, 20 min; hits give low values; actives 0.32% (n = 360,000); activity change, % for hits at 50 µM; in the data active means activity change below about -80%; inconclusive means mostly about -51% to -80%
#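 Neuro2A cells in DMEM with 0.5% FBS, overnight at 37 deg C, given compound at single 50 µM final, then IGF (6 nM final) for 20 min at 37 deg C. Lysed; phospho-Akt Ser473 by HTRF after 24 h, 665/615 ratio.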
# Resorufin autofl: interferes with resorufin fluorescence in IDH1 counter-screen | shares compounds with mIDH1 inhibitor | Resorufin detection reagent fluorescence interference, cell-free | inhibition of signal, % at 51.2 µM | 750 tested, under 10 active | AID 623980
# WT IDH1 inh: inhibits human wild-type IDH1, mutant selectivity check; shares compounds with mIDH1 inhibitor; WT IDH1 enzyme, NADPH diaphorase/resazurin fluorescence; Potency, µM (titrated, usually from 115 µM), actives largely listed as inhibitors; actives 9% (n = 750); AID 623995; further: nearly all actives have a fitted effect of over 55% in size
# IDH1 R132H conf: inhibits human mutant IDH1 enzyme in cherrypick confirmation; IDH1 R132H enzyme, NADPH diaphorase/resazurin fluorescence; AID 624002; shares compounds with mIDH1 inhibitor; Potency, µM (series often up to 76.6 µM), hits mostly inhibitors; actives 83% (n = 750); further: nearly all actives have a fitted effect of over 50% in size
# A number is an active result; i = inactive; ? = inconclusive; nt = not tested or not shown. Unless noted, the call rests on the fitted dose curve; in most records, active means well fitted curve in the direction sought with a large enough effect; inconclusive means small, poorly fitted or top-dose-only effect, or another doubt; inactive means no such curve, though single readings can be large; an effect the other way counts as inactive or inconclusive.
SMILES,mIDH1 inhibitor,MLL CXXC-DNA inh,Menin-MLL TR inh,LDHA inh,Menin MLL FP FL,pAkt inh,Resorufin autofl,WT IDH1 inh,IDH1 R132H conf
O=C1/C(=C/c2ccncc2)Oc2cc(OS(=O)(=O)c3ccccc3)ccc21,46µM,i,nt,i,i,i,i,?,16µM
Cc1ccccc1CS(=O)(=O)Cc1ccc(C(=O)NCc2ccccn2)o1,i,i,i,i,i,i,nt,nt,nt
COc1ccc(CNC(=O)Cn2c(=O)nc3n2C(=O)N(c2ccccc2)C3)cc1,nt,nt,nt,i,nt,nt,nt,nt,nt
O=C(/C=C/c1cccc([N+](=O)[O-])c1)c1ccc([N+](=O)[O-])o1,?,nt,nt,i,nt,i,nt,nt,nt
Cc1cccc(/C=C/C(=O)c2ccc([N+](=O)[O-])o2)c1,4.47µM,nt,nt,i,nt,i,i,22.4µM,2µM
Cc1cc(NC(=O)CCC(=O)N(c2ccccc2)C(C(=O)NC2CCCC2)c2ccccc2F)no1 (configuration not stated),?,i,i,i,i,i,i,i,22µM
Cc1ccc(C(C(=O)NC2CCCCC2)N(Cc2ccco2)C(=O)C2COc3ccccc3O2)o1 (configuration not stated),?,i,nt,i,i,i,i,i,13µM
N#C/C(=C(/O)COC(=O)CSc1ccc(Cl)cc1)c1nc2ccccc2[nH]1,i,i,?,i,i,i,nt,nt,nt
COC(=O)COc1ccc2c(=O)c(-c3ccc4c(c3)OCCO4)coc2c1,nt,nt,nt,i,nt,nt,nt,nt,nt
Cc1nnc(SCc2c(C(=O)NC3CC3)oc3ccccc23)s1,nt,nt,nt,i,nt,nt,nt,nt,nt
CCC(CCC(C)C1CCC2C3CCC4CC(O)CC[C@@]4(C)C3CC[C@@]12C)C(C)C (some centres not stated),nt,nt,i,nt,i,nt,nt,nt,nt
CCN1C(=O)[C@@H]2[C@@H](c3ccc(-c4ccc(OC)cc4)c(OC)c3)N3CCCC[C@@]3(C(=O)OC)[C@@H]2C1=O,i,nt,nt,i,nt,i,nt,nt,nt
Cc1cc(NC(=O)CCCC(=O)N(c2ccccc2)C(C(=O)NC2CCCCC2)c2cccs2)no1 (configuration not stated),?,i,i,i,i,i,i,i,20µM
O=C(NCC(=O)N(Cc1ccco1)C(C(=O)NC1CCCC1)c1ccncc1)c1cccs1 (configuration not stated),i,i,i,i,i,i,nt,nt,nt
COc1cc(C2C(C(=O)Nc3ccccn3)=C(C)Nc3ncnn32)ccc1OCc1ccccc1 (configuration not stated),nt,nt,nt,i,nt,nt,nt,nt,nt
Cc1ccc2c(c1)Oc1ccc(NC(=O)CCl)cc1C(=O)N2,13µM,i,i,i,i,i,i,71µM,6.3µM
Cc1ccc(-n2cccc2)cc1N,nt,nt,nt,i,nt,nt,nt,nt,nt
COc1ccc(C(C(=O)NC2CCCCC2)N(C(=O)c2snc(C(N)=O)c2N)c2ccc(OC)cc2OC)cc1 (configuration not stated),i,i,i,i,i,i,nt,nt,nt
COc1ccc(C(C(=O)Nc2ccc(C(C)C)cc2)N(Cc2ccco2)C(=O)CC2NC(=O)NC2=O)cc1 (configuration not stated),?,i,i,i,i,i,i,i,32µM
O=C1c2ccccc2-c2n[nH]c(=O)c3ccc(N4CCCCC4)c1c23,?,?,i,i,i,i,i,?,31.6µM
Nc1c(S(=O)(=O)O)cc(NC(=O)c2ccccc2)c2c1C(=O)c1ccccc1C2=O,?,i,?,i,i,i,i,28.2µM,14.1µM
CC1CCc2c(sc3nc(C(C)(C)C)nc(N4CCN(C(=O)CCl)CC4)c23)C1 (configuration not stated),41µM,i,i,i,i,i,i,45µM,3.2µM
CC(C)NC(=O)c1ccccc1-c1ncc(-c2ccccc2)o1,nt,nt,nt,i,nt,nt,nt,nt,nt
COc1cc(OC)c(NC(=O)c2cnn(-c3ccccc3)c2-n2cccc2)cc1Cl,39.8µM,nt,nt,i,nt,nt,i,i,7.08µM
COc1ccc(Br)cc1CN(C)C(=O)c1ccccc1SCC(=O)N1CCCC1,46µM,nt,nt,i,nt,i,i,i,35µM
SMILES,mIDH1 inhibitor,MLL CXXC-DNA inh,Menin-MLL TR inh,LDHA inh,Menin MLL FP FL,pAkt inh,Resorufin autofl,WT IDH1 inh,IDH1 R132H conf
Cc1cccc(N(C(=O)c2snc(C(N)=O)c2N)C(C(=O)NC2CCCC2)c2ccc(C)o2)c1 (configuration not stated),?,i,i,i,i,i,i,i,25µM
CCOC(=O)c1cccc(NC(=O)CS(=O)(=O)Cc2nc(-c3ccc(C)cc3)oc2C)c1,nt,nt,nt,i,nt,nt,nt,nt,nt
O=C(c1ccc(Cl)cc1Cl)N(CCS(=O)(=O)N1CCCCC1)Cc1cccnc1,nt,nt,nt,i,nt,nt,nt,nt,nt
Cn1nc2sc3ccccc3n2c(=O)c1=O,i,i,nt,i,i,i,nt,nt,nt
Cc1ccccc1OCCn1cc(C(=O)C2CC2)c2ccccc21,nt,nt,nt,i,nt,nt,nt,nt,nt
COc1cccc(OC)c1C(=O)Oc1ccc2c(c1)O/C(=C\c1ccc(C(C)C)cc1)C2=O,nt,nt,nt,i,nt,nt,nt,nt,nt
CN(C)c1ccc(NC(=O)CCCc2c[nH]c3ccccc23)cc1,nt,nt,nt,i,nt,nt,nt,nt,nt
O=C1CN(c2nc(-c3ccncc3)nc3ccccc23)CCN1,nt,nt,nt,i,nt,nt,nt,nt,nt
NNC(=O)CSc1c(-c2ccccc2)c2cc(Cl)ccc2[nH]c1=O,?,i,?,i,i,i,i,i,i
CCOC(=O)c1c(NC(=O)CN2CCOCC2)sc2c1CCCC2,26µM,i,i,i,i,i,i,i,20µM
COc1cc(SC#N)ccc1N=Cc1c(C)[nH]n(-c2ccc(Cl)cc2)c1=O,?,i,?,i,i,i,i,i,45µM
CC(C)(C)c1ccc(C2NC(=O)c3n[nH]c(-c4cccs4)c32)cc1 (configuration not stated),?,nt,nt,i,nt,nt,i,i,40µM
COc1cccc(NC(=O)CN(C)Cc2cc(=O)oc3c(C)c(O)ccc23)c1,nt,nt,nt,i,nt,nt,nt,nt,nt
Clc1cccc(-n2cc(-c3ccccc3)c3c(NC4CCCC4)ncnc32)c1,i,nt,nt,i,nt,nt,nt,nt,nt
CCOC(=O)c1c(NC(=O)CN2CCCCC2)sc2c1CCN(C(=O)OCC)C2,12µM,i,?,i,i,i,i,i,6.3µM
Cc1c(/C=N/NC(=O)c2ccc(O)cc2)c2ccccn2c1C(=O)c1ccc(F)cc1,i,i,?,i,i,i,nt,nt,nt
CN(C)c1cccc(C(=O)Nc2cccc(F)c2)c1,i,i,i,i,i,i,nt,nt,nt
N#C/C(=C/c1cccc(Oc2ccc(Cl)cc2)c1)c1nc2ccccc2[nH]1,nt,nt,nt,i,nt,nt,nt,nt,nt
